Screening results deposited in PubChem by National Center for Advancing Translational Sciences (NCATS).
Only a selection was taken, and hits are over-represented in it overall.
Tb PYK inh: blocks Trypanosoma brucei pyruvate kinase; AID 624173; Q57TT1; TbPYK enzyme, Kinase-Glo Plus ATP luminescence, 45 min; Potency, µM (highest dose often 76.8 µM), for inactives: at the top dose activity, negative = inhibition, usual class: inhibitors; hit rate 0.12% among 410,000; also: potency is read from the fitted curve at half-maximal effect; % is scaled to controls: 0 for no effect and ±100 for the full control effect; nearly all actives have a fitted effect of over 50% in size
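Readout: single end-point luminescence (Kinase-Glo Plus, 10 min). Reaction conditions were TbPYK/substrate plus 130 uM ADP, 45 min at RT, pH 7.2 TEA buffer. No-enzyme wells served as controls, and data were normalized before concentration-response fitting.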
LmPK inh: inhibitors of Leishmania mexicana pyruvate kinase | purified LmPK, Kinase-Glo ATP luminescence, 1 h | hit rate 0.37% among 290,000 | Potency, µM (series often up to 57.5 µM), for the others: top-dose activity change, negative = inhibition, usual class: inhibitors | AID 1721 | Q27686; also: potency is read from the fitted curve at half-maximal effect; % is scaled to controls: 0 for no effect and ±100 for the full control effect
Target sequence (Q27686 whole entry, looked up): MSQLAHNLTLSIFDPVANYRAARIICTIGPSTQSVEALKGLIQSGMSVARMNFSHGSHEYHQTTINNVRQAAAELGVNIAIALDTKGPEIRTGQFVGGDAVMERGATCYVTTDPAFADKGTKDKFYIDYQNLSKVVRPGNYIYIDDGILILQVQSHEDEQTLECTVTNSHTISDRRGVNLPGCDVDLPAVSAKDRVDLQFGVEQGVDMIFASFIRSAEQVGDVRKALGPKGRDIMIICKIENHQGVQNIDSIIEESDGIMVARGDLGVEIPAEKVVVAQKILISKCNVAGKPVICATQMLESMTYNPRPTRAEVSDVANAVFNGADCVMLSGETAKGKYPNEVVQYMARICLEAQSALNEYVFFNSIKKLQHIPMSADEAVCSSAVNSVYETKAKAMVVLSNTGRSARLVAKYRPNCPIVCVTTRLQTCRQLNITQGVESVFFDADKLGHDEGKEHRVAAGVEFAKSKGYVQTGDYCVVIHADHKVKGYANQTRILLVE
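qHTS format; LmPK 0.1 nM; substrates PEP 0.5 mM and ADP 0.1 mM. One-hour room-temperature incubation, then coupled luciferase luminescence; 0.5 nM enzyme wells mark activation.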
Shiga toxin inh: inhibitors of Shiga toxin in Vero cells; inhibition, % at 38.7 µM; hit rate 9.2% among 290,000; Vero cells, Shiga toxin protein synthesis inhibition reporter; in the data active = inhibition mostly above about 28%, no sharp cut-off; inactive = mostly below about 43%; also: 0% is about no effect
Cycloheximide cs: affects cycloheximide protein synthesis inhibition readout, counter-screen; cell reporter, cycloheximide protein synthesis inhibition counterscreen; max response, %; hit rate 12% among 300,000; AID 2314; in the data active = max response mostly above about 13%, no sharp cut-off; inactive = mostly below about 14%; also: read at 38.3 µM for the half of the compounds with a filed dose; 0% is about no effect
FBPA Giardia inh: inhibitors of Giardia lamblia fructose-1,6-bisphosphate aldolase | hit rate 0.71% among 290,000 | A8B2U2 | Potency, µM (doses to about 59.6 µM), without a hit: at the highest dose activity, negative = inhibition, most hits filed as inhibitors | purified Giardia FBPA; also: potency is read from the fitted curve at half-maximal effect; % is scaled to controls: 0 for no effect and ±100 for the full control effect; nearly all actives have a fitted effect of over 55% in size
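40 nM FBPA preincubated 10 min at RT with compound (up to 57.5 uM final), then substrate plus GAPDH/TPI/NAD/arsenate coupling and diaphorase/resazurin added. Fluorescence read after 20 min at RT, 525/598 nm.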
Sm TGR block: S. mansoni TGR enzyme inhibition | Q962Y6 | purified TGR, DTNB reduction, TNB absorbance 405 nm | Potency, µM (doses to about 114 µM), for the others: at the highest dose activity change, negative = inhibition, usual class: inhibitors | hit rate 3% among 360,000 | AID 485364; also: potency is read from the fitted curve at half-maximal effect; % is scaled to controls: 0 for no effect and ±100 for the full control effect; nearly all actives have a fitted effect of over 60% in size
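TGR 20 nM + NADPH 100 uM (dispensed conc.), cpd preinc 15 min RT; start with NADPH (500 uM addition) then DTNB (15 mM addition). Kinetic TNB absorbance, 405 nm filter. Four-parameter Hill fit across titration.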
Numbers without * were called inactive; ? = inconclusive; . = no result shown; [ ] = another dose, or the depositor's remark. Unless noted, calls follow the shape of the dose curve; as a rule, active = well fitted curve in the direction sought with a large enough effect; inconclusive = small, poorly fitted or top-dose-only effect, or another doubt; inactive = no such curve, though single readings can be large; an effect the other way counts as inactive or inconclusive.

SMILES	Tb PYK inh	LmPK inh	Shiga toxin inh	Cycloheximide cs	FBPA Giardia inh	Sm TGR block
Cc1sc2c(c1C)CN(C(C)(C)C)CN2C(=O)c1ccccc1	-5.7%	-9.2%	91.0*	38.4*	-1.2%	?
Cc1ccccc1C(=O)NCCNC(=O)c1cnccn1	1.5%	1.4%	-13.0	-4.5	1.7%	-2.5%
CCCCC(CC)CNC(=O)CN(C)S(=O)(=O)c1ccc2c(c1)c(=O)n(C)c(=O)n2C (centres undefined)	22.7%	.	.	.	.	-4.1%
CCOC(=O)CCCSc1nc(-c2ccc3c(c2)OCO3)cc(C(F)(F)F)c1C#N	4.1%	0.7%	-10.1	-2.0	-1.8%	-8.1%
O=C(Cc1ccc(N(CCCl)CCCl)cc1)NC(Cc1ccc(Cl)cc1)C(=O)O (centres undefined)	6.4%	-1.3%	-10.9	-1.6	5.9%	?
Cc1cc(C)n(-c2nnc(C)n2/N=C/c2cc(Br)ccc2OCc2ccccc2)n1	-0.6%	2.4%	37.9	20.2*	3.6%	-11.0%
COc1cccc(N2CCN(C(=O)C3CCN(S(=O)(=O)c4ccc5c(c4)oc(=O)n5C)CC3)CC2)c1	45.7%	2.0%	-12.3	5.6	.	3.1%
Oc1ccc(/C=N/Nc2nc(-c3cccnc3)nc3ccccc23)c(O)c1	11.7%	-16.6%	40.6*	53.2*	-1.9%	4.0%
O=C1NC(=O)N(c2ccccc2)C(=O)/C1=C\C=C\c1ccccc1	?	4.2%	6.6	6.1	-6.3%	14.1µM*
O=C(CSc1nc2c(c(=O)[nH]1)CN(Cc1ccc3c(c1)OCO3)CC2)Nc1ccc(F)cc1	0.0%	.	.	.	.	6.4%
NCC(=O)N[C@@H](CCCN=C(N)N)C(=O)NCC(=O)N[C@@H](CC(=O)O)C(=O)N[C@@H](CC(N)=O)C(=O)N1CC[C@@H](C(=O)O)C1	.	.	2.2	-8.1	5.4%	.
COCCN1Cc2c(sc(C)c2C)N(C(=O)c2ccccc2)C1	-5.1%	0.0%	71.7*	26.4*	-0.2%	-22.1%
CC(=O)C1=CCC(c2ccccc2)N(S(C)(=O)=O)C1 (centres undefined)	2.2%	.	.	.	.	.
CC(C)CC(NC(=O)C1CCC(C)CC1)C(=O)Nc1ccccn1 (centres undefined)	-0.5%	-14.1%	130.7*	26.9*	2.7%	0.0%
COc1ccc(-c2nc(CS(=O)CC(=O)NCCc3ccc(OC)c(OC)c3)c(C)o2)cc1 (centres undefined)	-1.6%	-2.4%	-2.9	1.0	8.1%	?
CN(C(=O)COC(=O)c1cccc(F)c1)c1ccccc1	6.6%	0.6%	14.2	12.6*	3.1%	4.4%
O=C(NCc1ccco1)C1CCCN(S(=O)(=O)c2ccc(-n3cnnn3)cc2)C1 (centres undefined)	3.9%	-1.2%	-8.7	6.9	3.4%	20µM*
Cc1ccc(C(C(=O)NCc2ccco2)N(C(=O)CNC(=O)c2cccs2)c2c(C)cc(C)cc2C)cc1 (centres undefined)	-3.1%	4.3%	34.8	29.0*	-0.3%	-3.1%
O=C(O)C(Cc1ccccc1)N=C(NS(=O)(=O)c1ccccc1)c1ccccc1 (centres undefined)	0.0%	.	.	.	.	.
CSCC[C@H](NC(=O)CNC(=O)CNC(=O)[C@H](CO)NC(=O)[C@H](CCCNC(=N)N)NC(=O)[C@H](CO)NC(=O)[C@H](CC(C)C)NC(=O)[C@H](CC(C)C)NC(=O)CNC(=O)[C@H](C)NC(=O)[C@H](CC(C)C)NC(=O)[C@H](CCCNC(=N)N)NC(=O)[C@H](Cc1cnc[nH]1)NC(=O)[C@@H](NC(=O)[C@@H](N)C(C)C)[C@@H](C)O)C(=O)N[C@H](C(=O)N[C@@H](CCCCN)C(=O)N[C@@H](CO)C(=O)N[C@@H](CC(N)=O)C(=O)N[C@@H](Cc1ccccc1)C(=O)N[C@H](C(=O)N1CCC[C@H]1C(=O)N[C@H](C(=O)N[C@@H](CC(N)=O)C(=O)N[C@H](C(=O)NCC(=O)N[C@@H](CO)C(=O)N[C@@H](CCCCN)C(=O)N[C@@H](C)C(=O)N[C@@H](Cc1ccccc1)C(N)=O)C(C)C)[C@@H](C)O)C(C)C)C(C)C	.	.	8.3	-3.5	6.3%	.
COc1cc(/C=N/NC(=O)c2ccncc2)ccc1OCC(=O)Nc1ccc(C)c(C)c1	0.5%	1.5%	40.1	13.0*	.	8.7%
Nc1sc(-c2ccccc2)cc1-c1n[nH]c(=S)n1C1CCCCC1	-24.1%	-4.3%	1.7	-2.8	0.5%	-17.1%
c1ccc(-c2nc(-c3cccs3)c(NC3CCCCC3)o2)cc1	.	.	.	.	0.2%	.
COc1ccccc1C/C(N)=N/OC(=O)COc1cccc(C)c1C	-2.3%	0.1%	1.8	14.9	-1.6%	1.4%
COc1cc(-c2nc(Cn3nnc(C(=O)Nc4ccccc4)c3C)c(C)o2)cc(OC)c1OC	1.0%	.	.	.	.	-0.1%
SMILES	Tb PYK inh	LmPK inh	Shiga toxin inh	Cycloheximide cs	FBPA Giardia inh	Sm TGR block
CN1/C(=C\C=C2C(=O)NC(=S)NC2=O)C(C)(C)c2ccccc21	-8.8%	-15.2%	-13.2	-1.4	-3.7%	0.5%
CCCCc1ccc(NC2=NCCCS2)cc1	-1.6%	9.7%	41.9*	29.9*	2.7%	4.2%
NS(=O)(=O)c1ccc(N/N=C/c2cn(-c3ccccc3)nc2-c2ccccc2)c([N+](=O)[O-])c1	-0.3%	-7.5%	-11.1	0.8	-0.4%	-0.9%
COCCN(C(=O)COC(=O)c1nc(Cl)ccc1Cl)c1c(N)n(Cc2ccccc2)c(=O)[nH]c1=O	-25.2%	.	.	.	.	8.1%
COc1ccc(NC(=O)c2cccc(Oc3ccccc3)c2)cn1	0.9%	10.4%	81.1*	33.1*	5.4%	-1.1%
CN(C)C(=O)CCc1ccc2c3c([nH]c2c1)[C@]1(C)[C@@H](C(=O)N2CCCCC2)C[C@H](CC(=O)NCC24CC5CC(CC(C5)C2)C4)C(=O)N1CC3	-2.3%	.	.	.	.	.
N=C(N)SCc1ccc(O)c([N+](=O)[O-])c1	-12.9%	7.9%	-2.7	10.8	?	44.7µM*
CCN1CCN(Cc2cc(C(C)(C)C)c(O)c(C(C)(C)C)c2)CC1	.	-15.4%	0.9	-3.5	?	2.82µM*
COc1ccc(C(=O)Nc2ccccc2C(=O)N/N=C/c2ccccn2)cc1OC	-10.5%	?	45.1*	33.9*	?	-9.9%
ClC1=C(Cl)C(Cl)=C(Cl)C1=C/C=C/c1ccccc1	-1.5%	-6.4%	19.9	-2.6	-9.7%	50.1µM*
C/C(=N\NC(=O)c1cc(C2CC2)nc2ccccc12)c1ccc(O)cc1O	1.6%	-2.6%	-10.4	-7.6	-7.4%	-5.9%
Cc1ccnc(NC(=O)CSc2nnc3c(n2)[nH]c2ccccc23)c1	.	-3.7%	46.6*	33.2*	-13.9%	?
Cc1ccc(C)c2sc(N3CCN(C(=O)C(C)(C)C)CC3)nc12	2.9%	.	.	.	.	?
Cc1cc(NC(=O)CN2C(=O)c3cccnc3Sc3ccccc32)ccc1Br	0.6%	.	.	.	.	-4.0%
OC[C@@H]1CN(Cc2ccc(F)cc2)C[C@H](n2cnc3c(N4CCOCC4)ncnc32)O1	-3.9%	.	.	.	.	.
Cn1ccnc1C(=O)c1cccc(Br)c1	-6.4%	-0.1%	39.5*	16.5*	-6.5%	9.3%
COc1ccc(Nc2nc(-c3ccc(OC)cc3)cs2)cc1	2.3%	-3.7%	70.1*	63.2*	0.6%	7.5%
Cc1ccccc1C(=O)NCCCc1ccccc1	-6.9%	-5.5%	139.8*	39.1*	2.4%	-3.2%
Cc1ccc2oc(C(=O)Nc3ccc(S(=O)(=O)Nc4ncccn4)cc3)c(C)c2c1	-15.4%	1.6%	-6.4	-3.0	?	-2.5%
CCOc1ccc(-c2noc([C@@H]3O[C@H](CO)[C@@H](O)[C@H]3O)n2)cc1	0.6%	.	.	.	.	.
CC(=O)c1ccc(NC(=O)CCc2c(C)nc3c(c2C)c(=O)n(C)c(=O)n3C)cc1	3.0%	.	.	.	.	-0.3%
CCn1c2c(c(=O)n3ncc(C(=O)Nc4cccc(Cl)c4C)c13)CN(Cc1ccc(OC)cc1)CC2	?	.	.	.	.	-16.3%
N=c1oc2c3c4c(cc2cc1C(=O)Nc1ccccc1)CCCN4CCC3	2.4%	8.0%	27.9	22.5*	?	-0.4%[11.4 µM]
O=C(NCCc1cnc[nH]1)c1ccc(-c2ccccc2)cc1	3.3%	1.4%	55.4*	29.9*	1.8%	4.2%
c1ccc2c(c1)CC(CN1CCNCC1)O2 (centres undefined)	-6.1%	-3.9%	-4.1	-4.1	-15.2%	14.1µM*
